The list is not random: actives were taken first. Their share in the collection is about 7.4%.
Rab9 promoter act = qHTS Assay for Rab9 Promoter Activators; 2.8% of 320,000 active; Potency, µM (series often up to 9.22 µM), without a hit: at the highest dose activation, negative = inhibition, most hits filed as activators; Huh7 Rab9 promoter-luciferase reporter, luminescence, 24 h; AID 485297, 2010; also: % of control where 0% means no effect; nearly all actives have a fitted effect of over 60% in size
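Using Huh7 cells stably transfected with Rab9 promoter–luciferase, compounds were incubated 24 h at 37 °C, 5% CO2; luciferase luminescence was read 10 min after reagent addition.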
NPC1 prom act = qHTS Assay for NPC1 Promoter Activators; Huh7 NPC1 promoter luciferase reporter, 24 h; Potency, µM (top dose mostly 9.22 µM), for inactives: top-dose activation, usual class: activators; 2.4% of 320,000 active; also: % of control where 0% means no effect; nearly all actives have a fitted effect of over 60% in size
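Stably transfected Huh7 (NPC1 promoter→luciferase), 1500 cells/well in Opti-MEM + 10% FBS, 2 h settle, then compound 24 h at 37 °C. Luminescence after 10 min with Amplite reagent.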
FLuc counter = qHTS profiling assay for firefly luciferase inhibitor/activator using purifed enzyme and Km concentrations of substrates (counterscreen for miR-21 project) | purified FLuc, Km substrates, luminescence inhibition | Potency, µM (titrated, usually from 57.5 µM), without a hit: at the top dose activity change, negative = inhibition, usual class: inhibitors | 6.9% of 360,000 active | AID 588342, 2011;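 also: plate controls were vehicle for no effect and reference inhibitor for full effect; nearly all actives have a fitted effect of over 55% in size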
Target sequence (P08659 whole entry, looked up): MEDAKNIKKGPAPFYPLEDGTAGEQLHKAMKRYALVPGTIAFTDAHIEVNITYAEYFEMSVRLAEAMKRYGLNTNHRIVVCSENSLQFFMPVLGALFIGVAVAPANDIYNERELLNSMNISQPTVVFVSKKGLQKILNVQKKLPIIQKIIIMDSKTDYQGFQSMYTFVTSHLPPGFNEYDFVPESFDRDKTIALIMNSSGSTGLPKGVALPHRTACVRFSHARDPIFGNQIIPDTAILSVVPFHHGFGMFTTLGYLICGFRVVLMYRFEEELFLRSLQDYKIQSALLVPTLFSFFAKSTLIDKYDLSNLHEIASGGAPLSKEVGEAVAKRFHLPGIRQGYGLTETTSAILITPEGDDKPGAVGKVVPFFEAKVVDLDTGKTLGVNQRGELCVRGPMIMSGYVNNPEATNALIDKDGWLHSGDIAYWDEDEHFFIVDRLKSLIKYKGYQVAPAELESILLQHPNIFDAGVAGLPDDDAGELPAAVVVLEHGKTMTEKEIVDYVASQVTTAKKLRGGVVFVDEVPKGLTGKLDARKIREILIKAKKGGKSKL
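Biochemical qHTS of compounds, final roughly 60 µM downward over six points, against 10 nM purified firefly luciferase using Km concentrations of substrates (10 uM D-luciferin, 10 uM ATP) in Tris acetate pH 7.5 buffer; luminescence output.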
ELG1 genotox = qHTS screen for small molecules that induce genotoxicity in human embryonic kidney (HEK293T) cells expressing luciferase-tagged ELG1. HEK293T ELG1-luciferase reporter, luminescence, 16 h. Potency, µM (top dose mostly 46 µM), for the others: top-dose activity change, positive = activation, usual class: activators. 1.3% of 330,000 active. AID 504466, 2011; also: % of control where 0% means no effect; nearly all actives have a fitted effect of over 60% in size
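Genotoxic stress is detected as increased luminescence from luciferase-tagged ELG1 in HEK293T cells, measured with ONE-Glo after a 16 hr treatment at 37 °C.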
SMN2 splice enh = qHTS Assay for Enhancers of SMN2 Splice Variant Expression | 2.8% of 210,000 active | Potency, µM (titrated, usually from 46.1 µM), for the others: top-dose activity change, positive = activation, hits mostly activators | AID 1458, 2008 | HEK293 SMN2-luciferase splicing reporter, luminescence, 30-36 h; also: % of control where 0% means no effect; nearly all actives have a fitted effect of over 55% in size
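qHTS luciferase splicing reporter: luminescence rises when SMN2 exon 7 is included in transfected HEK293 cells. Compound exposure lasted 30-36 h at 37C, with 4.5 mM final sodium butyrate as control, followed by a ONE-Glo read.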
The depositor's hits bear a star; ? = inconclusive; . = no result given; [ ] = remark or other dose. Calls follow the shape of the dose curve; as a rule, active = well fitted curve in the direction sought with a large enough effect; inconclusive = small, poorly fitted or top-dose-only effect, or another doubt; inactive = no such curve, though single readings can be large; an effect the other way counts as inactive or inconclusive. Potency is read from the fitted curve at half-maximal effect.

SMILES	Rab9 promoter act	NPC1 prom act	FLuc counter	ELG1 genotox	SMN2 splice enh
COc1ccc(OCCC(=O)N2CCOCC2)cc1	0%	5%	0%	3%	11%
CCN1CCN(CC(=O)Nc2nc3ccc(OC)cc3s2)CC1	-5%	0%	0%	0%	2%
O=C(CSc1nnc(-c2csc3c2CCCC3)o1)Nc1ccccc1	0.56µM*	?	-18%	0.58µM*	1.8µM*
COc1cc(OC)cc(C(=O)Nc2ccc3c(c2)OCCO3)c1	3.2µM*	4µM*	3µM*	?	10µM*
COc1ccccc1NCc1cccn1-c1nnc(N2CCOCC2)s1	.	.	-10%	.	.
c1ccc(CSc2nnc(-c3c[nH]c4ccccc34)o2)cc1	?	?	8.5µM*	?	?
COc1cc(NC(=O)c2cc(CC(C)C)on2)c(OC)cc1Cl	-3%	12%	0%	?	-14%
C/C(=N\NC(=O)c1cnccn1)c1ccc([N+](=O)[O-])cc1	14%	0%	-11%	-1%	.
O=C1CC(c2ccco2)Sc2nc3ccccc3n21 (configuration not stated)	-3%	-1%	12µM*	?	11%
COc1cccc(Nc2nc(N)nc(CCl)n2)c1	-50%	-41%	21µM*	-7%	.
COc1ccc(NC(=O)CN2C(=O)CC(c3ccc(C)c(C)c3)=Nc3ccccc32)cc1OC	.	.	13µM*	.	.
Cc1cc(S(=O)(=O)n2ccnc2C(C)C)cc([N+](=O)[O-])c1C	.	.	?	.	28%
O=C(CSc1ccc(-c2ccc(Br)cc2)nn1)N1CCOCC1	10%	30%	15µM*	-6%	-13%
Cc1ccc(/C=N/Nc2ccc(F)cc2)s1	27%	29%	?	10%	.
COc1ccc(C(=O)NC(=S)Nc2ccc(CN3CCOCC3)cc2)cc1Br	-9%	2%	-5%	-10%	.
Cc1ccnc(NC(=O)c2sc3cc(Cl)ccc3c2Cl)c1	0.63µM*	0.13µM*	0.6µM*	2.9µM*	6.3µM*
O=C(Nc1ccc(F)cc1)c1cc2ccccc2o1	3.2µM*	3.5µM*	6.7µM*	21%	.
Cc1ccc(-n2c(C)cc(C(=O)COC(=O)c3ccc[nH]c3=O)c2C)cc1C	?	?	6µM*	?	7.1µM*
COc1ccc(CCNC(=O)C(=O)NCC(c2ccco2)S(=O)(=O)c2cccs2)cc1 (configuration not stated)	.	.	-2%	.	.
CC(C)(C)c1ccc(C(=O)NC(=S)N2CCCC2)cc1	-7%[1.84 µM]	4%	9.5µM*	1%	.
Cc1cc(C(=O)NC2CCCCC2)c(C)n1-c1ccc(F)cc1	2.5µM*	2.8µM*	6µM*	5.8µM*	?
Cc1cn2c(=O)cc(COC(=O)c3ccc(NC(=O)COc4ccc(C)c(C)c4)cc3)nc2s1	.	.	0%	.	.
CNC(=S)N1N=C2c3ccccc3CCC2C1c1ccccc1Cl (configuration not stated)	-6%	-6%	-4%	-3%	.
COc1ccc2nc(NC(=O)CSc3nnc(C)n3N)sc2c1	0.5µM*	1.6µM*	3µM*	7.3µM*	.
CCOc1ccc(-n2c(-c3ccc(Br)cc3)cc3c2CC(C)(C)CC3=O)cc1	.	.	1%	.	-2%
SMILES	Rab9 promoter act	NPC1 prom act	FLuc counter	ELG1 genotox	SMN2 splice enh
Cc1ccc(-c2nc(S(=O)(=O)c3ccc(C)cc3)c(SCC(=O)c3ccccc3)o2)cc1	.	.	-9%	.	5%
COc1ccc(OCC(=O)Nc2ccc(S(=O)(=O)Nc3nc(C)cc(C)n3)cc2)cc1	4%	-2%	-19%	-1%	3%
O=C(c1ccc(COc2ccc(Cl)cc2)cc1)N1CCCCC1	?	?	12µM*	?	12%
C(=N\NC1=Nc2cccc3cccc1c23)/c1ccccc1	4.5µM*	4µM*	1.7µM*	?	4µM*
O=C(Nc1cccnc1Cl)c1ccc2c(Cl)c3c(nc2c1)CCC3	0.71µM*	1µM*	0.85µM*	2.3µM*	?
COc1cc2c(cc1OC)C(c1ccc(-c3cc(Cl)ccc3Cl)o1)=NCC2	-24%	-2%	1%	-26%	-15%
CCCCOc1ccc(S(=O)(=O)Nc2ccc(-c3ccc(N4CCCCCC4)nn3)cc2)cc1	.	.	-4%	.	.
CCc1nc2cccnc2n1-c1ccc(CC(=O)Nc2ccc(C)cc2)cc1	.	.	-2%	.	.
Cc1ccc(N(CC(=O)NCCSc2ccccc2)S(=O)(=O)c2ccc(F)cc2)cc1	.	.	3%	.	-40%
Cc1c(CC(=O)NCc2ccccc2)c(=O)oc2c(C)c(O)ccc12	.	.	4%	.	-3%
O=C(NCc1cccnc1)C(=O)Nc1nc2ccccc2s1	22%	14%	15µM*	?	-13%
CCOC(=O)CSC1=NC(=O)/C(=C/c2ccc(OC)cc2)S1	-32%	-27%	13µM*	?	-10%[1.84 µM]
Fc1cc(Br)ccc1COc1ccc(-c2nnco2)cc1	2.5µM*	2.5µM*	?	?	.
Cc1ccc(-n2ncc3c(SCC(N)=O)ncnc32)cc1C	3.2µM*	4µM*	5.4µM*	?	.
CCC(=O)CCC(=O)c1ccc2ccccc2c1	?	?	15µM*	?	14µM*
O=C(Nc1nc2ccccc2[nH]1)c1ccc(F)c(S(=O)(=O)N2CCOCC2)c1	?	?	17µM*	14%	?
CCNC(=S)NNC(=O)c1cc(C2CC2)nc2ccccc12	2%	-1%	12µM*	-1%	-1%
Clc1cccc(N2CCN(c3nc4ccccc4n4nnnc34)CC2)c1	.	.	2%	.	0%
COc1cccc(CN(C(=O)COc2ccc(Cl)c(C)c2)C2CCS(=O)(=O)C2)c1 (configuration not stated)	.	.	1%	.	-3%
Cc1ccc(CNC(=O)c2cc3c(=O)n(Cc4ccco4)ccc3nc2C)cc1	.	.	-7%	.	.
Cc1cccc(/C=N/NC(=O)c2cc(-c3cccnc3)nc3ccccc23)c1	-1%	-7%	-3%	-4%	15%
CC(C)Oc1ccc(C2CC(=O)N(c3cccc(/C=C/C(=O)O)c3)C2=O)cc1 (configuration not stated)	-4%	0%	24µM*	0%	.
COc1ccc(/C=C2\SC(=S)N(N3CCOCC3)C2=O)c(OC)c1	0%	3%	?	9%	.
COc1cc2c(cc1OC)C(c1ccc(-c3ccccc3Cl)o1)=NCC2	-2%	17%	2.1µM*	11%	-38%
Cc1ccc(NC(=O)C(=O)NCc2ccc(Cl)cc2)cc1	.	.	-1%	.	-16%
C/C(=C\C(=O)c1ccccc1)Nc1ccc(O)cc1	3.5µM*	2.5µM*	4.8µM*	6.5µM*	.
CCC(=O)Nc1ccccc1C(=O)C(=O)Nc1ccccc1	2.5µM*	?	2%	8%	?
CN(C)/C=N/S(=O)(=O)c1cccn1-c1ncc(C(F)(F)F)cc1Cl	-10%	-6%	-1%	16%	12%
